Over roughly 68,000 sequences, “fluorescence intensity (a.u.)” has its median near 9,100; the highest 2% begin near 16,000. This excerpt belongs to a sample that is enriched for the highest values.
molecular target: OsWRKY34 (Oryza sativa, UniProt Q0JBA9 1-250); assay: protein-binding microarray (RPBM); PBS, 2% BSA, 51.3 ng/ul salmon testes DNA, 50 uM zinc acetate, 200 nM TF, 25 C, 1 h; high values mean tight binding; settings: protein: recombinant; tags: N-terminal polyhistidine and DsRed monomer fusion (pET32a); label: CyDye5-dUTP incorporated in the synthesized complementary strand; 3' TTTTT single-stranded linker to array surface; dsDNA, one strand shown
Method in brief: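 Binding signal here means per-feature fluorescence intensity in arbitrary units. The values were read on an Axon 4000B scanner after a custom Agilent array, double-stranded by primer extension with Cy5-dUTP, was incubated with 200 nM protein at 25 °C for 1 h in PBS with 2% BSA, salmon testes DNA and 50 µM zinc acetate, then washed. The proteins were transcription factors with an N-terminal polyhistidine tag and DsRed, expressed in E. coli BL21-CodonPlus and purified on Ni–NTA.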

Chain of OsWRKY34 (Q0JBA9 entry or part of it): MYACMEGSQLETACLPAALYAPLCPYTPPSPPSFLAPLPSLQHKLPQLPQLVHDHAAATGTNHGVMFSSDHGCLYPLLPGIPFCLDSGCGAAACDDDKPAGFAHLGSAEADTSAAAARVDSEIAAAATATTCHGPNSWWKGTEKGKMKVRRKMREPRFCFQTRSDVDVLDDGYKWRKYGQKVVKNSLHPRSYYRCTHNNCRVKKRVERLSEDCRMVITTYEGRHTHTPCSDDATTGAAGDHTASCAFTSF

| Sequence | binding signal |
| --- | --- |
| TTTTCTCATATGTTTGACCATTCGTCTTATTCAAAAAATTCGGAGTCACCTAGTGCAG | 9000 fluorescence intensity (a.u.) |
| GAAGGTTGCTGTTGCTTGTTGTTGGTAGTGTCTTGTGTGCCGGAGTCACCTAGTGCAG | 9090 fluorescence intensity (a.u.) |
| AGTTCGGGGTGGTTTAAAGTGTAAAAAAATGTTAATAAAACGGAGTCACCTAGTGCAG | 8870 fluorescence intensity (a.u.) |
| CTCCGACGACCCCACCGTGCCCACCCCGACCGCCGTCTCGCGGAGTCACCTAGTGCAG | 9650 fluorescence intensity (a.u.) |
| CTTAGGTCAACACCGAAAACTAATCACCATGTTGACTTTGCGGAGTCACCTAGTGCAG | 9710 fluorescence intensity (a.u.) |
| TTTTTTCTGTTTTTTTCTTTCCGTATCTTTTTCAGTTTTTCGGAGTCACCTAGTGCAG | 14200 fluorescence intensity (a.u.) |
| CGCACACCACCGCCTACGTAGTAGCTCTGATCGGCGCTGTCGGAGTCACCTAGTGCAG | 8250 fluorescence intensity (a.u.) |
| TATTTGATGCCGTTGACTTTTTTAAATATGTTTGACCGTTCGGAGTCACCTAGTGCAG | 20900 fluorescence intensity (a.u.) |
| TCCTCTCTGTCTTCTGTCTTCTCTTCTTCTTCCTCACCAACGGAGTCACCTAGTGCAG | 11600 fluorescence intensity (a.u.) |
| CGCAGTCCGAAGTTGATTTTTTTTTTTTTTACGGAGTACTCGGAGTCACCTAGTGCAG | 8250 fluorescence intensity (a.u.) |
| GATCAGAGATGAGGGCGGGCGGGTTGACTGGGAGAGTAGACGGAGTCACCTAGTGCAG | 20500 fluorescence intensity (a.u.) |
| CGCTGTTTTTTTTTTATTTTGACGGGTAGTAGAGGCCGCGCGGAGTCACCTAGTGCAG | 9990 fluorescence intensity (a.u.) |
| ATCCTTTTCTTTGGCAGTCCTTGATCCCAGATCCACATTTCGGAGTCACCTAGTGCAG | 9820 fluorescence intensity (a.u.) |
| TGTCTGGTCAACGCACAATTTCGGTCAGTAACTCCCTGGCCGGAGTCACCTAGTGCAG | 9770 fluorescence intensity (a.u.) |
| CTCCGTTATCGTTTGACTTTCTTTTCATTAATATTTTAAACGGAGTCACCTAGTGCAG | 15600 fluorescence intensity (a.u.) |
| TTGACGCCGTTGACTTTTTAGTACATGTTTGACCATTCGTCGGAGTCACCTAGTGCAG | 49900 fluorescence intensity (a.u.) |
| AAATATTTGACGCCGTTGACTTTCTTAAACATGTTTAACTCGGAGTCACCTAGTGCAG | 15700 fluorescence intensity (a.u.) |
| TCCTTCTCTGACTCTGTCTTGGCCATCCTATTCCTAGCTCCGGAGTCACCTAGTGCAG | 10600 fluorescence intensity (a.u.) |
| TAGGCTGATGGGTCTTCATGCTTCGGTTCATCTTCGTCTCCGGAGTCACCTAGTGCAG | 10200 fluorescence intensity (a.u.) |
| GACTTTTTAACACATGTTTGACCGTTCGTCTTATTCAAAACGGAGTCACCTAGTGCAG | 10900 fluorescence intensity (a.u.) |
| GCATTAGAACGAGCGCACCCACTTTCAGTTCTCAAATTATCGGAGTCACCTAGTGCAG | 8670 fluorescence intensity (a.u.) |
| ATATGTTGTTTGACTTTTTTCATAGTCAGAAGTCTATTGGCGGAGTCACCTAGTGCAG | 19000 fluorescence intensity (a.u.) |
| TGTTTCTATCTCGTATCTTCTCTTCCAAGCATGTATTTCCCGGAGTCACCTAGTGCAG | 8650 fluorescence intensity (a.u.) |

| Sequence | binding signal |
| --- | --- |
| CTGATTTTCATTTGAGAACAAAGTTTCTACGCATATTACCCGGAGTCACCTAGTGCAG | 8240 fluorescence intensity (a.u.) |
| CTGAGTTCTGTATTGGATCAGCTTCATGTTATCGGCATCACGGAGTCACCTAGTGCAG | 8450 fluorescence intensity (a.u.) |
| CTCTCTCTTCTTCTTCGTGTTGTTGTTTCTCTCTCTGTCTCGGAGTCACCTAGTGCAG | 11700 fluorescence intensity (a.u.) |
| TGTTTGCTGCTGCTGCTGCTCTGCTTTTCTCTTTTTTCTTCGGAGTCACCTAGTGCAG | 9490 fluorescence intensity (a.u.) |
| CGAGTGACGAGGTCTTGGGTTGGGGTAGGGGTGGGATGAGCGGAGTCACCTAGTGCAG | 19900 fluorescence intensity (a.u.) |
| TTTTTTTGTGTTTTGCAATTTTATGTTTTGCACTTATTTTCGGAGTCACCTAGTGCAG | 8070 fluorescence intensity (a.u.) |
| GTCAAACATCAACTTTTCCGTCACATCAAATGTTTGGACACGGAGTCACCTAGTGCAG | 8670 fluorescence intensity (a.u.) |
| AGAACGAACAGTCAAACATATGCTAAAAAGTCAACGGTGTCGGAGTCACCTAGTGCAG | 10200 fluorescence intensity (a.u.) |
| CTGCTGCATCTGCACTGCATGGCCATGCCCACACACTTGGCGGAGTCACCTAGTGCAG | 8050 fluorescence intensity (a.u.) |
| GTTACCGAAGTTTTACTTTATACCATATGTACTCTATCTACGGAGTCACCTAGTGCAG | 8060 fluorescence intensity (a.u.) |
| ATTCTCAAGTTTGAATTGGGTGTATTGGGTTGGGCTAAATCGGAGTCACCTAGTGCAG | 16700 fluorescence intensity (a.u.) |
| TGTGGTGGCGAGCGGCACGGAGGCGGGGCGGTGGAGGGAGCGGAGTCACCTAGTGCAG | 9670 fluorescence intensity (a.u.) |
| TATTTTTTGGTTGTCCTTTGTTTTTTTAAAAAATATTTGTCGGAGTCACCTAGTGCAG | 8170 fluorescence intensity (a.u.) |
| GGGTTGAGATGGGAGTAGAGGGGAGTGAGGTGGAAGAAGACGGAGTCACCTAGTGCAG | 8360 fluorescence intensity (a.u.) |
| ATTTTTTTTGTCAAACTGCCACGAAAGCGTCACGTTAATACGGAGTCACCTAGTGCAG | 8240 fluorescence intensity (a.u.) |
| CCATTCCGCCCACTAGCTTTCTCTCTCTATTTTCTTTTTCCGGAGTCACCTAGTGCAG | 16800 fluorescence intensity (a.u.) |
| GTTCGTTCGCCCTGCTGCTTCTCCCGCCGCATCCATCCCGCGGAGTCACCTAGTGCAG | 9640 fluorescence intensity (a.u.) |
| CTGCTTTTATAGTTTGGTGGGCTTTTCTTTGCTAGTGGGCCGGAGTCACCTAGTGCAG | 10600 fluorescence intensity (a.u.) |
| CGAGGGAGGGGAGGCGGCGGAGGCGAGAGAGGAGAGGGGACGGAGTCACCTAGTGCAG | 11000 fluorescence intensity (a.u.) |
| GAATTTTTTTTTATCATCTTTGACGGGCACACAAATTTTACGGAGTCACCTAGTGCAG | 8140 fluorescence intensity (a.u.) |
| GTTCTTGGTTCCTGCATTTCTTTTCTTTTTTGCCTTTGTTCGGAGTCACCTAGTGCAG | 11300 fluorescence intensity (a.u.) |
| GGCAAACAATGCTCTCAGCCTCGCTTAGCTTTCACTCCACCGGAGTCACCTAGTGCAG | 8030 fluorescence intensity (a.u.) |
